Measurements as given in PubChem BioAssay (NCATS).
Results filed as inconclusive are left out. Active and inactive are the calls of the source. Calls come from the whole dose curve; as a rule, active = well fitted curve in the direction sought with a large enough effect; inconclusive = small, poorly fitted or top-dose-only effect, or another doubt; inactive = no such curve, though single readings can be large; an effect the other way counts as inactive or inconclusive.

How the values were obtained:
[1] = MultiTox-Fluor Cytotoxicity Assay - LYMP1-003 - Live Cells (AID 962);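 note: cells exposed to compound for 16 hours at 37 °C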
Procedure, shortened: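 Cells plated at 2500 per well and incubated 5 hr; compounds added and incubated 16 hr at 37 C; MultiTox-Fluor reagent added for 60 min at room temperature; fluorescence of liberated AFC measured at 405/510 nm.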

[2] = Cell Viability - LYMP1-003 - Assay at 40 hr (AID 964); note: nearly all actives have a fitted effect of over 60% in size
Procedure, shortened: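 This qHTS cytotoxicity screen treats human lymphoblastoid cells (LYMP1-003) with compounds for 40 hr and quantifies cellular ATP via luciferase luminescence.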

[3] = Cell Viability - LYMP2-003 (AID 965);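 note: cells exposed to compounds for 24 h before reading; nearly all actives have a fitted effect of over 50% in size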
Procedure, shortened: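 Acute cytotoxicity is scored as a concentration-dependent drop in intracellular ATP, measured by luciferase luminescence in human lymphoblastoid cells treated for 24 hours at 37 C. AC50 values derive from Hill-equation modelling.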

[4] = Cell Viability - LYMP2-005 (AID 967)
Procedure, shortened: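 qHTS viability screen in LYMP2-005 cells: 24 h at 37 C with compound, ATP luminescence via CellTiter-Glo, AC50 from Hill curves.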

[5] = Cell Viability - LYMP2-011 (AID 969); note: nearly all actives have a fitted effect of over 60% in size
Procedure, shortened: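 Acute toxicity is scored as a concentration-dependent drop in intracellular ATP of a human lymphoblastoid line after 24 hr treatment. Values are AC50s modeled with the Hill equation.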

[6] = Cell Viability - LYMP2-013 (AID 970); note: nearly all actives have a fitted effect of over 55% in size
Procedure, shortened: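 Acute toxicity was measured in human lymphoblastoid cells (2500/well) exposed to compound titrations for 24 hr, with ATP luminescence (CellTiter-Glo) as read-out and AC50 fitted by Hill equation.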

[7] = Cell Viability - LYMP2-019 (AID 973); note: nearly all actives have a fitted effect of over 55% in size
Procedure, shortened: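 Cells plated at 2500/well and allowed 5 hr at 37 C before compound addition. After 24 hr incubation, CellTiter-Glo reagent was added, plates sat 30 min at room temperature, and luminescence was recorded.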

[8] = Cell Viability - LYMP2-021 (AID 974);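 note: compound exposure lasts 24 hours at 37 °C; nearly all actives have a fitted effect of over 55% in size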
Procedure, shortened: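 Concentration-response cytotoxicity in a human lymphoblastoid line: 24 hr treatment at 37 C in complete culture medium, tetraoctylammonium bromide as positive control, luminescent ATP quantitation as viability measure.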

[9] = Cell Viability - LYMP2-023 (AID 975);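 note: cells exposed to compound for 24 hours at 37 °C; nearly all actives have a fitted effect of over 55% in size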
Procedure, shortened: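 Concentration-dependent drop in intracellular ATP measures acute cytotoxicity in a human lymphoblastoid line treated for 24 hours in complete culture medium. AC50 values are taken from Hill-equation fits of qHTS data.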

[10] = Cell Viability - LYMP2-006 (AID 978); note: nearly all actives have a fitted effect of over 60% in size
Procedure, shortened: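 Concentration-dependent loss of intracellular ATP in a human lymphoblastoid line after 24 hr treatment at 37 C was measured by CellTiter-Glo luminescence, with AC50 values obtained from standard Hill-equation modelling.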

[11] = Cell Viability - LYMP2-007 (AID 979);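 note: cells exposed to compound for 24 h before reading; nearly all actives have a fitted effect of over 60% in size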
Procedure, shortened: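 Acute toxicity is scored as a concentration-dependent fall in intracellular ATP in human lymphoblastoid cells treated 24 hr at 37 C, measured by luciferase luminescence; Hill-equation modelling yields AC50.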

[12] = Cell Viability - LYMP2-008 (AID 980); note: nearly all actives have a fitted effect of over 60% in size
Procedure, shortened: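 Acute cytotoxicity is scored as concentration-dependent loss of cellular ATP in a human lymphoblastoid line after 24 hr treatment at 37 C. ATP is quantified by luciferase luminescence.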

[13] = Cell Viability - LYMP2-010 (AID 981)
Procedure, shortened: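 Acute toxicity is scored as a concentration-dependent loss of cellular ATP in human lymphoblastoid cells after 24 hr compound exposure in complete medium. Tetraoctylammonium bromide is the positive control.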

[14] = Cell Viability - LYMP2-012 (AID 982)
[15] = Cell Viability - LYMP2-014 (AID 983); note: nearly all actives have a fitted effect of over 50% in size
Procedure, shortened: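 Decrease in intracellular ATP after 24 hr treatment at 37 C, measured by luciferase luminescence, indicated cytotoxicity. Concentration-response data were fitted with the standard Hill equation to give AC50.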

[16] = Cell Viability - LYMP2-016 (AID 984)
Procedure, shortened: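 Acute toxicity in a Coriell human lymphoblastoid line is scored as loss of intracellular ATP over 24 h of treatment in complete medium. CellTiter-Glo signal is fitted across concentrations with the Hill equation to give AC50.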

[17] = Cell Viability - LYMP2-018 (AID 985);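 note: compound exposure lasted 24 hr at 37 °C; nearly all actives have a fitted effect of over 50% in size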
Procedure, shortened: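 Acute cytotoxicity is scored as a concentration-dependent drop in intracellular ATP after 24 hr exposure of the lymphoblastoid line in complete culture medium, measured by luciferase luminescence. Potency is expressed as AC50 from Hill modelling.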

[18] = Cell Viability - LYMP2-020 (AID 986); note: nearly all actives have a fitted effect of over 55% in size
Procedure, shortened: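 Acute cytotoxicity in a human lymphoblastoid line is scored as a concentration-dependent fall in cellular ATP after 24 hr at 37 C in complete medium. The positive control is tetraoctylammonium bromide, and potency is given as Hill-fit AC50.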

[19] = Cell Viability - LYMP2-024 (AID 988); note: nearly all actives have a fitted effect of over 60% in size
Procedure, shortened: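 Acute toxicity is measured as concentration-dependent loss of intracellular ATP in a human lymphoblastoid line treated 24 hours at 37 C. Luciferase luminescence quantifies ATP; AC50 values come from standard Hill-equation modelling.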

[20] = Cell Viability - LYMP2-026 (AID 989); note: nearly all actives have a fitted effect of over 50% in size
Procedure, shortened: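 Concentration-dependent loss of intracellular ATP in human lymphoblastoid cells after 24 hr at 37 C, quantified by luciferase luminescence. AC50 derived from standard Hill equation.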

Measured: Potency
Potency is the fitted concentration of half-maximal effect.

C=CC(=O)OCC(CO)(COC(=O)C=C)COC(=O)C=C
active: [1] 3.98 µM | [2] 3.98 µM | [3] 3.98 µM | [4] 2.51 µM | [5] 5.01 µM | [6] 5.01 µM | [7] 3.98 µM | [8] 3.98 µM | [9] 6.31 µM | [10] 5.01 µM | [11] 5.01 µM | [12] 5.01 µM | [13] 3.98 µM | [14] 3.98 µM | [15] 5.01 µM | [16] 5.01 µM | [17] 3.98 µM | [18] 3.98 µM | [19] 3.16 µM | [20] 6.31 µM

O=Nc1ccc(Nc2ccccc2)cc1
active: [1] 6.31 µM | [2] 7.94 µM | [3] 7.94 µM | [4] 10 µM | [5] 7.94 µM | [6] 10 µM | [7] 3.98 µM | [8] 5.01 µM | [9] 6.31 µM | [10] 7.94 µM | [11] 5.01 µM | [12] 7.94 µM | [13] 5.01 µM | [14] 7.94 µM | [15] 6.31 µM | [16] 6.31 µM | [17] 3.98 µM | [18] 5.01 µM | [19] 2.51 µM | [20] 6.31 µM
